Assay results published in ChEMBL document CHEMBL1961873, “Compounds: GSK PKIS; Assays: Nanosyn kinase panel” (2012).

Key:
[1] = target: Tyrosine-protein kinase Fyn (Homo sapiens) (UniProt P06241); details: at 1 µM
[2] = target: Tyrosine-protein kinase HCK (Homo sapiens) (UniProt P08631); details: at 0.1 µM
[3] = target: Tyrosine-protein kinase HCK (Homo sapiens) (UniProt P08631); details: at 1 µM
[4] = target: Insulin-like growth factor 1 receptor (Homo sapiens) (UniProt P08069); details: at 0.1 µM
[5] = target: Insulin-like growth factor 1 receptor (Homo sapiens) (UniProt P08069); details: at 1 µM
[6] = target: Insulin receptor (Homo sapiens) (UniProt P06213); details: at 0.1 µM
[7] = target: Insulin receptor (Homo sapiens) (UniProt P06213); details: at 1 µM
[8] = target: Insulin receptor-related protein (Homo sapiens) (UniProt P14616); details: at 0.1 µM
[9] = target: Insulin receptor-related protein (Homo sapiens) (UniProt P14616); details: at 1 µM
[10] = target: T1, Tyrosine-protein kinase ITK/TSK (Homo sapiens) (UniProt Q08881); details: at 0.1 µM
T1 sequence (whole entry): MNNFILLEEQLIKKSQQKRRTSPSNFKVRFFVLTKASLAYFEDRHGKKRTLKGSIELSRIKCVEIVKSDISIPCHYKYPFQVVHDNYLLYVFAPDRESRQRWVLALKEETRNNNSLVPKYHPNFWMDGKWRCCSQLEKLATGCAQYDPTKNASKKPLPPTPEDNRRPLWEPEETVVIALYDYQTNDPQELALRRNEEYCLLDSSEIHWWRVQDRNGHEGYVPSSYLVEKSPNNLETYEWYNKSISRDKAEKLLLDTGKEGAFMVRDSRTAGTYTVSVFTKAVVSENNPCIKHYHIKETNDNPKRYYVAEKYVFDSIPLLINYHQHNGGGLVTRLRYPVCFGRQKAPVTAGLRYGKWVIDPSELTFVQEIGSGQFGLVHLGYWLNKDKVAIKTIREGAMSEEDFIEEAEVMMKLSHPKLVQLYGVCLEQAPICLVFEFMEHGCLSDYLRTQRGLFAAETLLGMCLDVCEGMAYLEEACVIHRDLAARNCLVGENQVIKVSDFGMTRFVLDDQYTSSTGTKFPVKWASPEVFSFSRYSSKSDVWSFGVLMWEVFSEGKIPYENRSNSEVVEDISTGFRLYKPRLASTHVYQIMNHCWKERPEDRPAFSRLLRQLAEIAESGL

[11] = target: T1, Tyrosine-protein kinase ITK/TSK (Homo sapiens); details: at 1 µM
[12] = target: Tyrosine-protein kinase JAK1 (Homo sapiens) (UniProt P23458); details: at 0.1 µM
[13] = target: Tyrosine-protein kinase JAK1 (Homo sapiens) (UniProt P23458); details: at 1 µM
[14] = target: Tyrosine-protein kinase JAK2 (Homo sapiens) (UniProt O60674); details: at 0.1 µM
[15] = target: Tyrosine-protein kinase JAK2 (Homo sapiens) (UniProt O60674); details: at 1 µM
[16] = target: T2, Tyrosine-protein kinase JAK3 (Homo sapiens) (UniProt P52333); details: at 0.1 µM
T2 sequence (whole entry): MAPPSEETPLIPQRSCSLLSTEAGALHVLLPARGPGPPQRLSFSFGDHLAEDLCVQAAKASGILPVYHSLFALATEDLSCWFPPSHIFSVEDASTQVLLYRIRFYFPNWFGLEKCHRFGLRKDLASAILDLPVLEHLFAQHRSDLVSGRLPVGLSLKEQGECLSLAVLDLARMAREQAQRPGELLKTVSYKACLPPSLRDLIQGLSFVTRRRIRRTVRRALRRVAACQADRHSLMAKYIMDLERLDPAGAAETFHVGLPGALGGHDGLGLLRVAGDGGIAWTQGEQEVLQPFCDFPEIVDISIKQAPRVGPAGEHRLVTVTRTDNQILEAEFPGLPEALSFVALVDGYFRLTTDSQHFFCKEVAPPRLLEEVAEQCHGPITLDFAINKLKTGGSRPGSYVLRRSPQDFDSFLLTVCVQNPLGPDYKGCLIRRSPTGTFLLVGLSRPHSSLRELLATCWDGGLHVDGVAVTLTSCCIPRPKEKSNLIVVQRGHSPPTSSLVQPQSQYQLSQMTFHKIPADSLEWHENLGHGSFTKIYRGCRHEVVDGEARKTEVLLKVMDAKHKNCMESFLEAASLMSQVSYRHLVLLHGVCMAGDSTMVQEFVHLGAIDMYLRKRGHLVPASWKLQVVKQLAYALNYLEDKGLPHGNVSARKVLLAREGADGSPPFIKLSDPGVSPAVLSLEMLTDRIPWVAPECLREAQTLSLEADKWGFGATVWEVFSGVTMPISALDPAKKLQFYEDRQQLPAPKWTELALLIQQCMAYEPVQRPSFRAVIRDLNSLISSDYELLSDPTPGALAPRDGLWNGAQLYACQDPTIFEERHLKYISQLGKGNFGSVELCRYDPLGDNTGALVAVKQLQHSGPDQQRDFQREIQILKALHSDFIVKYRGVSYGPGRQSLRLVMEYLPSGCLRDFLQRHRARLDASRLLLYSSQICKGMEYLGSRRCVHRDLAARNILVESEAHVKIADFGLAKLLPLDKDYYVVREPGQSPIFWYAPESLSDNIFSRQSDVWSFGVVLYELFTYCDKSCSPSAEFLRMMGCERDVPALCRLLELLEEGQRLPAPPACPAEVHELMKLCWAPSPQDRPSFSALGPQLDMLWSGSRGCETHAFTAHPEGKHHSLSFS

[17] = target: T2, Tyrosine-protein kinase JAK3 (Homo sapiens); details: at 1 µM
[18] = target: Vascular endothelial growth factor receptor 2 (Homo sapiens) (UniProt P35968); details: at 0.1 µM
[19] = target: Vascular endothelial growth factor receptor 2 (Homo sapiens) (UniProt P35968); details: at 1 µM
[20] = target: Mast/stem cell growth factor receptor Kit (Homo sapiens) (UniProt P10721); details: at 0.1 µM;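 further: values are mean inhibition of KIT, from the GSK PKIS dataset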
Sequence of Mast/stem cell growth factor receptor Kit (Homo sapiens) (P10721 whole entry): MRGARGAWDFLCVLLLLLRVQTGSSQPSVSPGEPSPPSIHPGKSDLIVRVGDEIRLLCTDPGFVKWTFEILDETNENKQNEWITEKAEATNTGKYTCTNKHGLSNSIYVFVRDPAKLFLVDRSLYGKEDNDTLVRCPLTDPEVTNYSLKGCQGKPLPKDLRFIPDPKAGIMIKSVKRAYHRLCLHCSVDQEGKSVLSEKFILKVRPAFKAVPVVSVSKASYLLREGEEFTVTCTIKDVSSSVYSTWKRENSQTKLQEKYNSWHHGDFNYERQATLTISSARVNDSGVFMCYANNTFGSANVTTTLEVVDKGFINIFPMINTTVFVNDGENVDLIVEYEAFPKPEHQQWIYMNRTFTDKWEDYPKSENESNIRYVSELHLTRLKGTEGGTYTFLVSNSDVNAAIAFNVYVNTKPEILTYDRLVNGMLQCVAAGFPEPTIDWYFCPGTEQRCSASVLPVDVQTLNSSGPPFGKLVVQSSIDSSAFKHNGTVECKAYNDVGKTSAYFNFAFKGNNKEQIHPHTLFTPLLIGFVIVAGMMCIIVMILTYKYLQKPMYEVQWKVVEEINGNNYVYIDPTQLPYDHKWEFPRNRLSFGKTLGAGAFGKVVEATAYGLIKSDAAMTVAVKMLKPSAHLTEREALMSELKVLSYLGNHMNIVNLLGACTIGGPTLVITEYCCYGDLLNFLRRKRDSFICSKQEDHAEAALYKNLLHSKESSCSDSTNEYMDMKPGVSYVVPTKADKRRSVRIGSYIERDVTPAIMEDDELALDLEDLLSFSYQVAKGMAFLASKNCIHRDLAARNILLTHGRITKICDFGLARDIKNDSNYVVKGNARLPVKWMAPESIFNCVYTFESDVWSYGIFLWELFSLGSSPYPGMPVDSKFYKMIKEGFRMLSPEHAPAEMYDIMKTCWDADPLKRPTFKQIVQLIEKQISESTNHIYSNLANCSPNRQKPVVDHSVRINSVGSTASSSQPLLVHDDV

Sequence of Tyrosine-protein kinase JAK2 (Homo sapiens) (O60674 whole entry): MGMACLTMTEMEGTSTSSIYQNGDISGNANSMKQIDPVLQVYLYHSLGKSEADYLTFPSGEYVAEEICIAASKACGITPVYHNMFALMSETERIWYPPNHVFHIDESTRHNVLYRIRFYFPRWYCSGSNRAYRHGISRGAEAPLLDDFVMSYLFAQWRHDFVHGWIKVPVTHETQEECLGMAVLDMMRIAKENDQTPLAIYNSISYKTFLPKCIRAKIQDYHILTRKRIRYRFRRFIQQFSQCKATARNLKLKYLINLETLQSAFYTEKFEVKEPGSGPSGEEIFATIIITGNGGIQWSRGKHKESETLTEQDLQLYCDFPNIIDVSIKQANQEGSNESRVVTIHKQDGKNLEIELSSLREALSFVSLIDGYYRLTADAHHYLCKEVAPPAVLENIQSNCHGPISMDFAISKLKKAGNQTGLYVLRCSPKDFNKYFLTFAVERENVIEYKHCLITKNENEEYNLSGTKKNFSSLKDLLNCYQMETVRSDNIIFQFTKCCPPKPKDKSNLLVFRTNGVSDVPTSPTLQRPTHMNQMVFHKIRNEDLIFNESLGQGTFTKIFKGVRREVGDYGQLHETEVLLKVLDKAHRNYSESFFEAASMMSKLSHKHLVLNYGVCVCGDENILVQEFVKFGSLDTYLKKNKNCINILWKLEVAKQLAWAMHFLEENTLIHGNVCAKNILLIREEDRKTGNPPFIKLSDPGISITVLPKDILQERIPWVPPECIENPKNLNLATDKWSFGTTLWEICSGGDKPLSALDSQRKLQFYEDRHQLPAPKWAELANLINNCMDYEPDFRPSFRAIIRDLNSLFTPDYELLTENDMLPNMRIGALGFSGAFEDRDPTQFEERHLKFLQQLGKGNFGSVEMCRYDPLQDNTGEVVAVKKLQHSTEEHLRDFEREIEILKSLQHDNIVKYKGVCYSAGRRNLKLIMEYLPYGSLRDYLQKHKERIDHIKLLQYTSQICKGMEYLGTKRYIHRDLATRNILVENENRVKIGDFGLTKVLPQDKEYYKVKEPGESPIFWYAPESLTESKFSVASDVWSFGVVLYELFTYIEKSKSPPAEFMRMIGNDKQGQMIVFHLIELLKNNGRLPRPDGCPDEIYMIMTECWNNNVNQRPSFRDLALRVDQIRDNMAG
Sequence of Vascular endothelial growth factor receptor 2 (Homo sapiens) (P35968 whole entry): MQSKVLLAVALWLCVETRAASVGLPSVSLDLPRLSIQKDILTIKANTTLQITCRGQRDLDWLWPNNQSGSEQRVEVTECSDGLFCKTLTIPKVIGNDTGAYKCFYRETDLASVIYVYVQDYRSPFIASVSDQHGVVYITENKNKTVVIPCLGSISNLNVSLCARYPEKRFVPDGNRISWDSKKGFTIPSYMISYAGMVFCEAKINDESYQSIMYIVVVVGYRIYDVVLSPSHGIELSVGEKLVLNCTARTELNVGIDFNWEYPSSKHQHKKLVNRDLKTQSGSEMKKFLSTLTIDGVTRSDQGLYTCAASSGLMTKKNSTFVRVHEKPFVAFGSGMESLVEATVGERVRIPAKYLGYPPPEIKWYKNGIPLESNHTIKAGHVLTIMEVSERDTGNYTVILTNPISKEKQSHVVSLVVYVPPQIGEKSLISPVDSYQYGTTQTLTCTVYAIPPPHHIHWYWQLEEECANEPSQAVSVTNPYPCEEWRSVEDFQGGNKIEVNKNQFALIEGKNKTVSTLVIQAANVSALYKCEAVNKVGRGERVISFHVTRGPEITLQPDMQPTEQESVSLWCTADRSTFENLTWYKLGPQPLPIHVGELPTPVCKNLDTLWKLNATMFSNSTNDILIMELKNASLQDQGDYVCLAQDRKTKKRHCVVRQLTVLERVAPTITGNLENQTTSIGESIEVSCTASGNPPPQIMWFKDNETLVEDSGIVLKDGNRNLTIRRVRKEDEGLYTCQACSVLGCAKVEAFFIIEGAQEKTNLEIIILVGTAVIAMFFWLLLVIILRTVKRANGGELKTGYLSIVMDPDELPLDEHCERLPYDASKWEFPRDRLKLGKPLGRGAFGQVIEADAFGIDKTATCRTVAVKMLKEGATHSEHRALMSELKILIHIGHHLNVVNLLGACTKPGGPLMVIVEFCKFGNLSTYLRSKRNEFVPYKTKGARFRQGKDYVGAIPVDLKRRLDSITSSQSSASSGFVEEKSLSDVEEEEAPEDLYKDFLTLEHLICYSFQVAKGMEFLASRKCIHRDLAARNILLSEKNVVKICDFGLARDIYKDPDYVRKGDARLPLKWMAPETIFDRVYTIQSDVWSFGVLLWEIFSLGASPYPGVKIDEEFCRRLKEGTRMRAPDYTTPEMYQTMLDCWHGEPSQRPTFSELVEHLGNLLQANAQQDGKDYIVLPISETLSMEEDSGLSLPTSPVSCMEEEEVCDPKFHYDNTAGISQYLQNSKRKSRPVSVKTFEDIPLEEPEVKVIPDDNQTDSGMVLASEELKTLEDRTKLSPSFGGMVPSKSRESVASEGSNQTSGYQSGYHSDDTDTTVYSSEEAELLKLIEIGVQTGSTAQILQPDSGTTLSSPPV
Sequence of Insulin receptor (Homo sapiens) (P06213 28-758 limits assumed): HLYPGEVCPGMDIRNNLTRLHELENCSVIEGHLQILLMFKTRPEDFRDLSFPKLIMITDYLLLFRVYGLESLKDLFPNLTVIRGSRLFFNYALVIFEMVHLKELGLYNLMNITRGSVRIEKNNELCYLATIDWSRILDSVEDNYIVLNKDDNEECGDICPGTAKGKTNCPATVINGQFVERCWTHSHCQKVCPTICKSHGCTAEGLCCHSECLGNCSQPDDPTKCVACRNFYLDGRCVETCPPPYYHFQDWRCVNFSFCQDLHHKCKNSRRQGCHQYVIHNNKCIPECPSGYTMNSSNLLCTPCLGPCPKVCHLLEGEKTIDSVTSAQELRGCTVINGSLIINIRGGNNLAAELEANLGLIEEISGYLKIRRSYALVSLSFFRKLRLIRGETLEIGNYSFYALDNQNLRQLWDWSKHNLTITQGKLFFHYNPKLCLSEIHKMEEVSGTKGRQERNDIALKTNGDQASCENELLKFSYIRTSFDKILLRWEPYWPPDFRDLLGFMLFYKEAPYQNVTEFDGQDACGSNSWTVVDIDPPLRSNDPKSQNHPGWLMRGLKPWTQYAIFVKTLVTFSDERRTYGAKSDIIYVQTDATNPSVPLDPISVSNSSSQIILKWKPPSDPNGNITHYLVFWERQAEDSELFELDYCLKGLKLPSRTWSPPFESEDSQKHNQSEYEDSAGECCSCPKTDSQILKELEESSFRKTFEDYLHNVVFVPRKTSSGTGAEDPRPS
Sequence of Insulin receptor (Homo sapiens) (P06213 763-1382 limits assumed): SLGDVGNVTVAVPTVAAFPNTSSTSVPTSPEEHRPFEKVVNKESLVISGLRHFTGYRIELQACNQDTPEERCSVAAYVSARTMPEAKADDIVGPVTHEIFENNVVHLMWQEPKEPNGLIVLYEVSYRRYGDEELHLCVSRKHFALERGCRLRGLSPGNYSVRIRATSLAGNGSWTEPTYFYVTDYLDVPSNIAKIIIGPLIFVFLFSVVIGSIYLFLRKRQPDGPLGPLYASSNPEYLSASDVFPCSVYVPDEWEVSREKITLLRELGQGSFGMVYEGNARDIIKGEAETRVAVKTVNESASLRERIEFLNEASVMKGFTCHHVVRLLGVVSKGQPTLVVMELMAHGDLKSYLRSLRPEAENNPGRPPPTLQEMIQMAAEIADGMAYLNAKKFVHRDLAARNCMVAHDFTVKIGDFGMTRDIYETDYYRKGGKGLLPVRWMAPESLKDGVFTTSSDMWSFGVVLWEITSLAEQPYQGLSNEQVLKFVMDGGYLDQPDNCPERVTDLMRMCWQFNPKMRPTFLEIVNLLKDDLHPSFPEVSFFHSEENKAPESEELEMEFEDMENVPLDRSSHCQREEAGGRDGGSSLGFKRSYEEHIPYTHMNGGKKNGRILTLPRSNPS

Structure (SMILES)	inhibition [1]	inhibition [2]	inhibition [3]	inhibition [4]	inhibition [5]	inhibition [6]	inhibition [7]	inhibition [8]	inhibition [9]	inhibition [10]	inhibition [11]	inhibition [12]	inhibition [13]	inhibition [14]	inhibition [15]	inhibition [16]	inhibition [17]	inhibition [18]	inhibition [19]	inhibition [20]
CN(C)C(=O)O[C@H]1CN[C@H](C#Cc2cc3ncnc(Nc4ccc(OCc5cccc(F)c5)c(Cl)c4)c3s2)C1	1.7%	4.49%	10.5%	3.22%	2.88%	4.02%	3.06%	0.79%	1.4%	1.49%	1.42%	2.35%	4.66%	1.84%	1.89%	-0.68%	1.63%	4.69%	9.06%	2.32%
FC(F)(F)c1ccc(-c2nn3ncccc3c2-c2ccnc(Nc3ccc4c(c3)OCCO4)n2)cc1	21.2%	0.59%	15.1%	-3.01%	-2.92%	0.23%	0.63%	-0.78%	0.97%	5.77%	4.7%	7.49%	24.3%	-0.67%	-0.89%	6.03%	4.36%	-0.31%	9.68%	6.76%
ON=C1CCc2cc(-c3nc(C4CCNCC4)[nH]c3-c3ccncc3)ccc21	0.87%	0.2%	4.24%	-1.78%	-0.56%	1.61%	-0.75%	-1.51%	-0.82%	0.74%	0.87%	-0.79%	0.05%	-0.01%	0.28%	-1.58%	3.17%	1.06%	4.49%	-3%
CN(C)CCCn1c(-c2nonc2N)nc2cnccc21	1.87%	5.43%	6.49%	10.2%	9.74%	7.05%	4.75%	2.59%	4.16%	1.43%	0.92%	4.69%	6.17%	1.25%	0.79%	-1.68%	-0.27%	4.41%	8.24%	2.22%
CC(C)c1ccc(Nc2nccc(-c3cnn4ncccc34)n2)cc1	6.49%	4%	8.83%	11.8%	53.1%	10.2%	48.2%	2.81%	8.71%	0.75%	1.41%	2.68%	8.98%	2.04%	8.72%	0.01%	6.19%	5.7%	14.6%	68.6%
NS(=O)(=O)c1cccc(-c2cc3ccncc3cc2OCc2ccccc2)c1	4.87%	7.87%	11.1%	9.68%	10.4%	2.6%	4.4%	2.82%	1.54%	1.77%	3.72%	0.51%	2.7%	1.82%	0.92%	-0.33%	0.81%	13.4%	17.1%	6.67%
CS(=O)(=O)CCNCc1nc(-c2ccc3ncnc(Nc4ccc(OCc5cccc(C(F)(F)F)c5)cc4)c3c2)cs1	3.35%	3.91%	5.68%	4.43%	3.36%	1.31%	3.15%	-0.71%	1.53%	1.21%	2.53%	1.05%	3.96%	1.09%	3.08%	-0.8%	1.6%	2.88%	9.28%	1.96%
